Data reported in PubChem BioAssay (NCATS).
This is one part of the list. Inconclusive results are not listed. The source made the active and inactive calls. Calls follow the shape of the dose curve; as a rule, active = well fitted inhibition curve with a large enough effect; inconclusive = small, poorly fitted or top-dose-only effect; inactive = no such curve, though single readings can be large or run the other way.

These compounds were tested against ATPase family AAA domain-containing protein 5 (Homo sapiens) (UniProt Q96QE3) (assay: HTS assay for small molecules that inhibit ELG1-dependent DNA repair in human embryonic kidney (HEK293T) cells expressing luciferase-tagged ELG1: Hit Confirmation (AID 624248; also: nearly all actives have a fitted effect of over 55% in size)). Details: HEK293T ELG1-luciferase levels, luminescence, cells co-treated with 5-fluorouridine; series mostly up to 46.1 µM.
Source text: Cancer cells divide rapidly compared to normal cells in the body. During cell division, cancer cells need to duplicate their genome by DNA replication. The failure of genome duplication leads to cancer cells' death. Therefore, inhibitors of DNA replication could specifically kill cancer cells. Based on this concept, many chemotherapeutic agents were developed and have been used to treat cancer patients. However, there are a limited number of agents available in the clinical setting, and some of those that do exist have low efficacy and severe side effects. Therefore, if we can find the compounds that effectively block DNA replication either by directly damaging DNA or by inhibiting other cellular mechanisms, the options for cancer treatment will be broadened. With this in mind, we developed a quantitative high-throughput ELG1-luciferase reporter gene assay. Small molecules that specifically block ELG1 function in response to DNA damage can be identified by monitoring the suppression of luciferase activity. Since ELG1 defines a pathway for repairing DNA damage, agents blocking ELG1 function can be used to sensitize cancer cells to chemotherapeutic agents whose mechanism of action involves the induction of DNA damage.
NIH Molecular Libraries Probe Production Network [MLPCN]
NIH Chemical Genomics Center [NCGC]
Assay Provider: Kyungjae Myung, NHGRI, NIH
For genotoxicity screening, 2,000 cells in 4 uL/well were dispensed into white, solid-bottom 1536-well plates using a solenoid-based dispenser. Following transfer of 1 uL 5-Fluorouridine and 23 nL compound or DMSO vehicle by a pin tool, the plates were incubated 16 hr at 37 °C and 5% CO2. 5 ul ONE-Glo (Promega) was then added to each plate and following a 30 min incubation at room temperature, luciferase activity was quantified on a ViewLux CCD-based plate reader.
Potency is read from the fitted curve at half-maximal effect.

Sequence of ATPase family AAA domain-containing protein 5 (Homo sapiens) (Q96QE3 whole entry, looked up, the tested form may be a part): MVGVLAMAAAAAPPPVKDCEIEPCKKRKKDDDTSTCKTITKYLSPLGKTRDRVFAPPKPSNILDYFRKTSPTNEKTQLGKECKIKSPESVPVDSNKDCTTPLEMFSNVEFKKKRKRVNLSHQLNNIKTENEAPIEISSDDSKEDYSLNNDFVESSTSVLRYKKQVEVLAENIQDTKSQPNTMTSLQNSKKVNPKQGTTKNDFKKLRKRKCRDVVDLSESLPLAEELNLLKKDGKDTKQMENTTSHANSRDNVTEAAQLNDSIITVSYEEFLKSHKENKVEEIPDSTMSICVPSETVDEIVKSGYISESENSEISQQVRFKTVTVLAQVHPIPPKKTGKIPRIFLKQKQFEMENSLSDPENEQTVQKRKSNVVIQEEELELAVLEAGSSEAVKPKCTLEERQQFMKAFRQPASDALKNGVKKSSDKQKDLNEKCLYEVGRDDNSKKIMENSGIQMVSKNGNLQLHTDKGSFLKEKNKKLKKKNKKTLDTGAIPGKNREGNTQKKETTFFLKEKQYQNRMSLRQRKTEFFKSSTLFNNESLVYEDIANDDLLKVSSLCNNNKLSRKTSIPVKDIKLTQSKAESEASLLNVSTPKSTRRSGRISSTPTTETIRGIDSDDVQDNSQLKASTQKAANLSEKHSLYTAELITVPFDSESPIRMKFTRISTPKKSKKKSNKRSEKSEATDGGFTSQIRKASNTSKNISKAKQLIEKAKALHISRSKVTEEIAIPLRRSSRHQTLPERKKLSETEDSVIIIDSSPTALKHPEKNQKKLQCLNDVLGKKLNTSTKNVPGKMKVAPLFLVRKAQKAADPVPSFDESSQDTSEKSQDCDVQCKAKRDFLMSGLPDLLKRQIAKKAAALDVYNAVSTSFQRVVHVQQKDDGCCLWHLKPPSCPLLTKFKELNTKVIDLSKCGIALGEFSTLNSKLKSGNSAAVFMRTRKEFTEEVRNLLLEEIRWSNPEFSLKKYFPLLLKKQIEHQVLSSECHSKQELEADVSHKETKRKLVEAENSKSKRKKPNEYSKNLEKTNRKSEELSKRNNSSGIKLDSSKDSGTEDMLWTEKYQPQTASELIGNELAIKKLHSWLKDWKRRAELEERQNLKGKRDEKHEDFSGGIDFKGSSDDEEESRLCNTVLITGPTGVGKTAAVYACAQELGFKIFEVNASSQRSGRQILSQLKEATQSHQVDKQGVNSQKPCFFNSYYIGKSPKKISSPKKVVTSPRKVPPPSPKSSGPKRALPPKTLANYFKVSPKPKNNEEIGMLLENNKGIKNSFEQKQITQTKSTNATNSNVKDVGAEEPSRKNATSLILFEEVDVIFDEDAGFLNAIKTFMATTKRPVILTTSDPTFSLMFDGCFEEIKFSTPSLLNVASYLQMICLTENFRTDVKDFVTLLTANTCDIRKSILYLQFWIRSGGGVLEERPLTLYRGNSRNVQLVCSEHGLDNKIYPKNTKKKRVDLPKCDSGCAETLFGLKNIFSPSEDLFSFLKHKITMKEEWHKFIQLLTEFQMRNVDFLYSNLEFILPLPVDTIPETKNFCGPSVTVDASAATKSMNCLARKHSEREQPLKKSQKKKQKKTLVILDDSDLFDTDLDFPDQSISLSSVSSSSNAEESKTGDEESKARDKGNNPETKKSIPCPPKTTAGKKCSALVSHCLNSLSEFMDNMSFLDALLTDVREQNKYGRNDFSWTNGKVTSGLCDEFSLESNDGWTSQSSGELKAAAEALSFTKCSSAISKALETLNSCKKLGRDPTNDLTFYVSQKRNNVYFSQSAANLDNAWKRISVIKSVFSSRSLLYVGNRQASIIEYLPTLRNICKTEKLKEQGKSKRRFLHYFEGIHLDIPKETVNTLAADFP

Structure (SMILES) | Potency
CN(CC1CCCO1)S(=O)(=O)c1ccc(C(=O)Nc2ccc(F)cc2)cc1 (stereo unspecified) | 9.96 µM (active)
NC(=O)c1sc2nc3c(c(-c4ccccc4)c2c1N)CCC3 | 1.77 µM (active)
COc1ccc(NC(C)=O)cc1NC(=O)CN1CCN(C2c3ccccc3-c3ccccc32)CC1 | 2.81 µM (active)
Cc1ccccc1NC(=O)CSc1nc2ccc(Nc3nc(N4CCOCC4)nc(N4CCOCC4)n3)cc2s1 | 3.15 µM (active)
COc1ccc(CSc2nc(N3CCOCC3)c3c(c2C#N)CC(C)(C)OC3)cc1 | 0.889 µM (active)
OCCCNc1nccc(-c2cc(Nc3cccc(Cl)c3)ncn2)n1 | 0.792 µM (active)
Clc1ccc2nc(-c3ccccc3)nc(C(Cl)Cl)c2c1 | 3.53 µM (active)
COc1ccc(NC(=O)c2sc3nc(C)nc(N4CCN(c5ccccn5)CC4)c3c2C)c(OC)c1 | 3.97 µM (active)
COc1ccc(-c2nn(-c3ccccc3)cc2/C=C\C(=O)N2CCOCC2)cc1[N+](=O)[O-] | 1.41 µM (active)
Cc1ccc(N(Cc2ccc(C(=O)Nc3ccccc3C(=O)NCc3ccco3)cc2)S(C)(=O)=O)cc1C | 6.28 µM (active)
CCc1ccc(N(CC)c2ncnc3nc[nH]c23)cc1 | 4.99 µM (active)
CN(C)c1ccnc2sc3c(=O)n(Cc4ccccc4)cnc3c12 | 4.45 µM (active)
CS(=O)(=O)c1ccc2nc(NC(=O)C3CCCCC3)sc2c1 | 6.28 µM (active)
Cc1cc2oc(=O)cc(CN3CCN(S(=O)(=O)c4cccs4)CC3)c2cc1C(C)C | 3.53 µM (active)
CC(=O)c1c(C)n(-c2ccc(C)cc2)c2ccc(O)cc12 | inactive
Cc1ccc(Nc2nc(N3CCOCC3)nc(N3CCOCC3)n2)cc1Cl | 1.99 µM (active)
CC12CCC(C(=O)N3CCN(c4ncccn4)CC3)(c3nc4ccccc4nc31)C2(C)C (stereo unspecified) | 7.91 µM (active)
COc1ccccc1C(=O)Nc1ccc(C)c(S(=O)(=O)N2CCCCC2)c1 | 14.1 µM (active)
CCOC(=O)c1cccc(NC(=O)C2CCN(c3ncnc4c3nc3n4CCCCC3)CC2)c1 | 3.97 µM (active)
Nc1nnc(SCC(=O)Nc2ccc3nc(SCC(=O)Nc4ccccc4)sc3c2)s1 | 0.888 µM (active)
Cc1ccc(C)c(S(=O)(=O)N2CCN(c3ncnc4sccc34)CC2)c1 | 4.99 µM (active)
